Seven compounds from PubChem BioAssay (NCATS) can be followed below.

Assay [1] in a line: qHTS drug screen for cell cycle checkpoint inhibitors in PARPi-resistant BRCA-mutant ovarian cancer cell lines. (AID 1963452; calls by dose curve). Particulars: PEO1/OlaR viability, CellTiter-Glo luminescence, 96 h, stronger effect = lower value. A digest of the protocol: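 PEO1, PEO4 and PEO1/OlaR ovarian cancer cells, 600 per well, exposed 96 h at 37C to a dilution series. Viability read by CellTiter-Glo luminescence, normalized to DMSO and empty wells; activity summarized as Z-AUC.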

Assay [2] in a line: qHTS for identification of novel therapeutic agents for treatment of microphthalmiaassociated transcription factor (MiT) renal cell carcinoma (RCC) (AID 1963991; calls by dose curve; further: potency means the concentration at half of the fitted maximal effect). Particulars: CellTiter-Glo, 48 h; for z-score: stronger effect = lower value. A digest of the protocol:
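Three TFE3-fusion RCC cell lines (UOK109, UOK124, UOK145), 500 cells/well, were exposed to the 1912-compound MIPE 4.0 library for 48 hours at 37 C. Viability was read by CellTiter-Glo luminescence, normalised to DMSO (100%) and empty wells (0%), with 11-concentration curve fits.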
(In qHTS, concentration-response curves come from the screen itself.)

A short description of assay [3]: qHTS profiling for inhibitors of Plasmodium falciparum proliferation (AID 504749). Further: nearly all actives have a fitted effect of over 60% in size. Further: potency means the concentration at half of the fitted maximal effect.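 On activity, negative = inhibition: 0% = DMSO vehicle and full inhibition = artemisinin control.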 The conditions noted are these: P. falciparum in erythrocytes, SYBR Green DNA, 72 h. In outline:
(§1)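 Infected RBCs, 0.3% parasitemia/2.5% Hct final; cpd 72 h, 37 C, 5% CO2; lysis buffer with saponin/triton/SYBR Green I, o/n RT dark; FI 485/535; norm. to artemisinin (0.29 uM) and DMSO.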

The subject of another assay is 3D7. The assay is described as above. Particulars: P. falciparum in erythrocytes, SYBR Green DNA, 72 h; series mostly up to 28.7 µM. A digest of the protocol: as §1
The test system of the next assay is 7G8. The assay is described as above. The conditions noted are these: P. falciparum in erythrocytes, SYBR Green DNA, 72 h; series mostly up to 28.7 µM. In outline:
as §1

For the next assay, the system named is AA1029. The description is as above. The conditions noted are these: P. falciparum in erythrocytes, SYBR Green DNA, 72 h; series mostly up to 28.7 µM. In outline: as §1
For a further assay, the system named is AS120. Described as above. Particulars: P. falciparum in erythrocytes, SYBR Green DNA, 72 h; series mostly up to 28.7 µM. In outline: as §1
The test system of the next assay is ATS189. The description is as above. Particulars: P. falciparum in erythrocytes, SYBR Green DNA, 72 h; series mostly up to 28.7 µM. In outline: as §1
For the next assay, the system named is ATS95. Described as above. The conditions noted are these: P. falciparum in erythrocytes, SYBR Green DNA, 72 h; series mostly up to 28.7 µM. In outline: as §1
For a further assay, the system named is C2A. The description is as above. The conditions noted are these: P. falciparum in erythrocytes, SYBR Green DNA, 72 h; series mostly up to 28.7 µM. A digest of the protocol: as §1
Another assay concerns CP185. The description is as above. Particulars: P. falciparum in erythrocytes, SYBR Green DNA, 72 h; series mostly up to 28.7 µM. A digest of the protocol:
as §1

The test system of the next assay is CP191. Described as above. Particulars: P. falciparum in erythrocytes, SYBR Green DNA, 72 h; series mostly up to 28.7 µM. A digest of the protocol: as §1
In another assay the test system is CP192. The assay is described as above. The conditions noted are these: P. falciparum in erythrocytes, SYBR Green DNA, 72 h; series mostly up to 28.7 µM. A digest of the protocol: as §1
Setting [4] is: measured here: PEO1 parental Z-AUC.
[5] abbreviates: TFE3-RCC UOK109 viability, measured here: UOK109 Z-AUC.
Where [6] appears, read: TFE3-RCC viability, measured here: UOK124 Z-AUC.
[7] abbreviates: TFE3-RCC viability, measured here: UOK145 Z-AUC.
Where [8] appears, read: at 28.7 µM (top of the series), parasite line A.
[9] abbreviates: at 28.7 µM (top of the series), parasite line B.

Inconclusive results are not listed. Activity calls are given as the source filed them. Unless noted, the call rests on the fitted dose curve; in most records, active means well fitted inhibition curve with a large enough effect; inconclusive means small, poorly fitted or top-dose-only effect; inactive means flat fitted curve, though single readings scatter.

Regarding `N[C@@H]1CONC1=O`, the Z-AUC in assay [1] is -0.0127 (inactive); in assay [1] (setting [4]), 1.55; in [1] (measured here: PEO4 Z-AUC) it was 1.43. The results for the z-score in [2] (setting [5]), in assay [2] (setting [6]) and in assay [2] (setting [7]) were 0.394, 0.295 and 0.675, respectively. For the same compound, the activity, negative = inhibition in assay [3] (setting [8]) was -21% (inactive); in assay [3] (setting [9]), -17% (inactive). Further, the Potency result in the assay on 3D7, in the assay on 7G8, with AA1029, in the assay with AS120, in the assay on ATS189 and in the assay on ATS95 was “inactive” in each case. The Potency result in the assay with C2A, in the assay with CP185, with CP191 and in the assay with CP192 was “inactive” throughout.

With `COc1nc(-c2ccc3c(c2)OCO3)n(-c2ccc(NC(=O)CSc3ccccc3)cc2)n1`, the figures for the Z-AUC in assay [1], in [1] (setting [4]) and in [1] (measured here: PEO4 Z-AUC) were 1.83 (inactive), 1.23 and 1.19, respectively. Further, the z-score came to 0.687 in [2] (setting [5]), 0.0138 in [2] (setting [6]) and 0.717 in assay [2] (setting [7]).

`O=C1CCC(N2C(=O)c3ccccc3C2=O)C(=O)N1` (configuration not stated): the figures for the Z-AUC in assay [1], in assay [1] (setting [4]) and in assay [1] (measured here: PEO4 Z-AUC) were 0.908 (inactive), 0.614 and 0.388, respectively. Also, the z-score was 0.392 in assay [2] (setting [5]), -0.79 in assay [2] (setting [6]) and 0.456 in [2] (setting [7]). In addition, the activity, negative = inhibition in assay [3] (setting [8]) was 3.13% (inactive). In addition, the Potency result in the assay on 3D7, in the assay with 7G8, with AA1029, in the assay on AS120, with ATS189 and in the assay on ATS95 was “inactive” throughout. Further, the Potency result in the assay with C2A, with CP185, in the assay on CP191 and in the assay with CP192 was “inactive” each time.

With `Cc1c(C)c2c(c(C)c1O)CCC(C)(COc1ccc(CC3SC(=O)NC3=O)cc1)O2` (configuration not stated), the Z-AUC was 0.635 (inactive) in [1], 0.564 in [1] (setting [4]) and 0.844 in assay [1] (measured here: PEO4 Z-AUC). Moreover, the z-score in [2] (setting [5]) was 0.729; in assay [2] (setting [6]), 0.103; in assay [2] (setting [7]) it was -0.301. In [3] (setting [8]), the activity, negative = inhibition was -7.46% (inactive). Moreover, the Potency entry in the assay on 3D7, with ATS95, with C2A, in the assay on CP185 and in the assay on CP192 was “inactive” in each case. Besides, the Potency in the assay with 7G8 is 10 µM (active).

Regarding `Nc1nc2c(ncn2COCCO)c(=O)[nH]1`, the Z-AUC in assay [1] is -0.761 (inactive); in assay [1] (setting [4]), -0.588; in assay [1] (measured here: PEO4 Z-AUC), -0.538. Also, the z-score was found to be 0.456 in assay [2] (setting [5]), 1.73 in assay [2] (setting [6]) and 0.51 in assay [2] (setting [7]). Further, the activity, negative = inhibition was 8.65% (inactive) in [3] (at 12.8 µM (top of the series), parasite line A) and -5.76% (inactive) in assay [3] (at 12.8 µM (top of the series), parasite line B). Also, the Potency result in the assay with 3D7, in the assay on 7G8, in the assay with AA1029, in the assay on AS120, in the assay with ATS189 and in the assay on ATS95 was “inactive” in each case. Besides, the Potency entry in the assay on C2A, with CP185, in the assay on CP191 and in the assay with CP192 was “inactive” each time.

On to `Oc1cccc(-c2nc(N3CCOCC3)c3oc4ncccc4c3n2)c1`, for which the Z-AUC in assay [1] was -0.82 (inactive); in assay [1] (setting [4]) it was -0.749; in assay [1] (measured here: PEO4 Z-AUC), -0.797. In addition, the Potency in [2] (TFE3-RCC UOK109 viability, active = Z-AUC below -0.8 in all three lines) was 4.81 µM (active). Further, the z-score in assay [2] (setting [5]) was -1.31; in assay [2] (setting [6]), -1.8; in assay [2] (setting [7]), -2.03.

Take `O=NN(CCCl)C(=O)NCCCl`: the Z-AUC in assay [1] is 0.732 (inactive); in [1] (setting [4]) it was 0.83; in assay [1] (measured here: PEO4 Z-AUC), 0.781. In addition, the figures for the z-score in [2] (setting [5]), in assay [2] (setting [6]) and in assay [2] (setting [7]) were -0.0741, 1.48 and -0.0256, respectively. For the same compound, the figures for the activity, negative = inhibition in assay [3] (setting [8]) and in assay [3] (setting [9]) were -1.48% (inactive) and 4.82% (inactive), respectively. The Potency result in the assay with 3D7, in the assay on 7G8, in the assay on AA1029, in the assay on AS120, in the assay with ATS189 and with ATS95 was “inactive” each time. Besides, the Potency entry in the assay with C2A, with CP185, with CP191 and in the assay with CP192 was “inactive” in each case.
